{
  "source": "paper PMC12136788",
  "binders": {"B1": {"name": "chr10:70525781:70525782:+_ENSG00000060339_ENST00000535016|hu_hu|motif|central (ssRNA)", "RNA": "GGGAGUUCUACAGUCCGACGAUCUGAAUGUUCUUUAUUAUCCUCUAAUCUGUAGUCCAAUAGGACACUCAAAGACAUGAUGCGGCAAUCAAACUUGCCACUUUUUGCAGCCCAAUUUGGAUGUACAAUGAUGGCCGGUUCAUCCAACAGAGGAUUGAGCAUCA"}, "B2": {"name": "chr20:57415074:57415075:+_ENSG00000087460_ENST00000313949|hu_hu|motif|central (ssRNA)", "RNA": "GGGAGUUCUACAGUCCGACGAUCUCUGCAGAGAGUGGCUCCGAAGCACAUUGGCUGCUGGAGCCGGGAAAGGUACACCCGGUGAGGUGAGAAGCUGGCCCGGAGGUCCCAGCCUCACCUCCUUGUGAGGAGAAAAAGGGAAGCCAACAGAGGAUUGAGCAUCA"}, "B3": {"name": "chr17:23874276:23874277:-_ENSMUSG00000023909_ENSMUST00000024702|mus_mus|FALSE|FALSE (ssRNA)", "RNA": "GGGAGUUCUACAGUCCGACGAUCAGAGACUCUCACAGGUUAAACAGGGUAAAUUGGGAAAAAAAAAAAUGGUUUCCUUCUAAUGACAGCAAAACAAUGCCCAGGAGGGAAGAUGGCAAGGAAAGUGGAAGCUGGGGUUUGAAGCAACAGAGGAUUGAGCAUCA"}, "B4": {"name": "chr17:23874276:23874277:-_ENSMUSG00000023909_ENSMUST00000024702|mus_mus|motif|central (ssRNA)", "RNA": "B3 RNA with U80G, A81G"}, "B5": {"name": "chr17:23874276:23874277:-_ENSMUSG00000023909_ENSMUST00000024702|mus_hu|FALSE|FALSE (ssRNA)", "RNA": "GGGAGUUCUACAGUCCGACGAUCUCUAACCCCACAGGUCACAGAGGGUAAAGAGGUCCCAAGAGGGAAAGGUUUCCUUCCAGCUGACACAGUAAAAUAGGAGCUUGGAGGGAAAAGGCAGGGAAGGAAGUUGGAGCGCCACGGCAACAGAGGAUUGAGCAUCA"}, "B6": {"name": "chrX:7396663:7396664:+_ENSMUSG00000031153_ENSMUST00000132456|mus_mus|motif|central (ssRNA)", "RNA": "GGGAGUUCUACAGUCCGACGAUCGCAAGGGCAUACAUGGAUGGAUCAGUGGGCAGAGGGACAGAUGGCAGACUGAUGGGCGGACCUGGGAAGUUGAUUGGAGGGUAAAAGAGGUGAACACAAAAGGGCGGUAGAUGACUGGAACAACAGAGGAUUGAGCAUCA"}, "B7": {"name": "chr1:220276048:220276049:+_ENSG00000067704_ENST00000302637|hu_hu|hu_hu_hu_mus_True|1_108 (ssRNA)", "RNA": "GGGAGUUCUACAGUCCGACGAUCGCAAACAGCUUCAUUGGCGGGAAUUGUCCAAGGCUGGGUGGUCCAAACUAAAACGCUAACAGGGGAUGAGGCAUCUGUAAGAGACUCCAACUUCGGAGGAGGUCUCAGGAGGGGAAAUUUCAACAGAGGAUUGAGCAUCA"}, "B8": {"name": "chr18:38611996:38611997:+_ENSMUSG00000024425_ENSMUST00000025293|mus_mus|FALSE|FALSE (ssRNA)", "RNA": "GGGAGUUCUACAGUCCGACGAUCAAGACCAAAUCCUGAGAUGGCCCCAUACCUUCCCGCAGCUGAGGUGGUCAGGCAAAAAGACAAGAAAAACCCAAUCCAGUUGAAGAGGAAUGCCAUGAAAAAAGUUAACAUAAAAAUCCCCAACAGAGGAUUGAGCAUCA"}, "B9": {"name": "chr7:112757510:112757511:-_ENSG00000214194_ENST00000397764|hu_mus|FALSE|FALSE (ssRNA)", "RNA": "GGGAGUUCUACAGUCCGACGAUCCUUUCUUGCGUAUAUCCCCAAGCAAGCACAGAUGCCGGUAAUGCUGAGAACCACACCUAAUAAGAGUGCAAUCGCGUCUCCAGCUUCCACUGCUUCAACAACAGGCAGGAUCAAAAGCAGCAACAGAGGAUUGAGCAUCA"}, "B10": {"name": "chr9:49312907:49312908:-_ENSMUSG00000039542_ENSMUST00000166811|mus_hu|motif|central (ssRNA)", "RNA": "GGGAGUUCUACAGUCCGACGAUCAGCUGCAAUUUGGCAUUCGUCCUAUAAAAUAAGAGUCUACGUGGGAAUUGAAUUCAGCGGGAAAGGGUGACACACUUUGCAUACUGAACAAAUACAAAGUGAACAGAAAUUAUAACUUAUCAACAGAGGAUUGAGCAUCA"}, "B11": {"name": "chr6:168291551:168291552:+_ENSG00000130396_ENST00000400822|hu_hu|motif|central (ssRNA)", "RNA": "GGGAGUUCUACAGUCCGACGAUCGUGUUUCUUGGUUUUCUUUGGGAUGUGGUCUGGUGGCCUCCUCUUCAACUGAAAGACGGAAAUCCCUUUGUCACUUGGCCAUUCCCUGAAGAUUUGUAAAGGACACUCAUCAUCAUCAAGCAACAGAGGAUUGAGCAUCA"}, "B12": {"name": "19737984_19738104_982_3pUTR_ENSG00000105849_ENST00000222567|human|control|control (ssRNA)", "RNA": "GGGAGUUCUACAGUCCGACGAUCGGUGGGGUAAAUUCGGCCUCUUCACUGUGUUUUCUUUUCUUUUUUUUCUUUUUAUGGUCACUUUGGUAACCACUGGAGUCACUGCCUUGGAAAACAGGGUCCUGGUCCUGAACUUCCUGGCAACAGAGGAUUGAGCAUCA"}, "B13": {"name": "chr1:220276048:220276049:+_ENSG00000067704_ENST00000302637|hu_hu|hu_hu_hu_mus_True|18_78 (ssRNA)", "RNA": "GGGAGUUCUACAGUCCGACGAUCGCAAAUUGCCUGGUUGGCGGGAAUUGUCCAAGGUUGUGUGGUCCAAACUAAAACGCUAACAGGGGAUGAGGCAUCUGUAAGAGACUCCAACUUUGGAGAAGGCCUCAGGAGGGGGAAUCUCAACAGAGGAUUGAGCAUCA"}, "B14": {"name": "chr14:102368134:102368135:+_ENSG00000078304_ENST00000445439|hu_hu|hu_hu_hu_mus_True|68_88 (ssRNA)", "RNA": "GGGAGUUCUACAGUCCGACGAUCAAGAGGCUCCAUGAUCUUCACAAAUUCUGAUGGUUCAAUUACAUCUAAAAUCUCUUCUAAUUCAUUUAAGAACAUUACUUCUUUUGGACUGUGAGUCUUUGGCCAGUAUUUGAGAAGUGCCAACAGAGGAUUGAGCAUCA"}, "B15": {"name": "chr5:143664956:143664957:-_ENSMUSG00000029580_ENSMUST00000100497|mus_mus|FALSE|FALSE (ssRNA)", "RNA": "GGGAGUUCUACAGUCCGACGAUCAUACAUCAAGUUGGGGGGACAAAAAAAAGGGAGGCCUCAGACCUGGGCCAUUCAGAAAUUAAAAACAAAAAUGAAGUAUUAAGGCGGAAGAUUUAAAAAAAUUUUUGCAGUACAUAAUUUCAACAGAGGAUUGAGCAUCA"}, "B16": {"name": "chr16:75327710:75327711:-_ENSG00000153774_ENST00000283882|hu_hu|FALSE|FALSE (ssRNA)", "RNA": "GGGAGUUCUACAGUCCGACGAUCAUUUAAGGACAAAUUUUUAAAAGUAAAGUGAAUGAAACCAUUUGUGAUUAAGAUACAUAGACAGAACUUCAAUGUAGAAAAAAAAAAGACCUUGCUGGGAAACAGAUGAUGAGAAACACUCAACAGAGGAUUGAGCAUCA"}, "B17": {"name": "chr5:143664956:143664957:-_ENSMUSG00000029580_ENSMUST00000100497|mus_hu|FALSE|FALSE (ssRNA)", "RNA": "GGGAGUUCUACAGUCCGACGAUCUCUCAAGUUGGGGGACAAAAAAGGGGGAAGGGGGGGCACGAAGGCUCAUCAUUCAAAAUAAAACAAAAUAAAAAAGUAUUAAGGCGAAGAUUAAAAAAAUUUUGCAUUACAUAAUUUACACAACAGAGGAUUGAGCAUCA"}, "B18": {"name": "chr19:58207738:58207739:+_ENSMUSG00000054843_ENSMUST00000077282|mus_mus|motif|central (ssRNA)", "RNA": "GGGAGUUCUACAGUCCGACGAUCUAAUUGGCCACAGAGUUAACAGUAGUGUGUGACAUUGCAUUAAUUCCAUAAUUAUCGGAAAUUCAAAAAUUUUAAAGUUUUAAGAACCUGGGGGAUUCACAGUGGAUGAGGCCUGACAGCCAACAGAGGAUUGAGCAUCA"}, "B19": {"name": "chr14:102368134:102368135:+_ENSG00000078304_ENST00000445439|hu_hu|hu_hu_hu_mus_True|48_68 (ssRNA)", "RNA": "B14 RNA with U48C, A87G"}, "B20": {"name": "chr10:35314101:35314102:-_ENSG00000108094_ENST00000537177|hu_hu|FALSE|FALSE (ssRNA)", "RNA": "GGGAGUUCUACAGUCCGACGAUCUUCACCUGUACACAGAUAAUGUAACCAUGUAAGUUUCCUUCCACUGAAAUGUUGGCUAUAAAAUAAUUCAAACAUCUGUACACUUUUUUCUAAUUCCUGGGGAAUUGCAAACGUAGAUGACAACAGAGGAUUGAGCAUCA"}, "B21": {"name": "chr6:114281168:114281169:-_ENSG00000196591_ENST00000368632|hu_hu|hu_hu_hu_mus_True|8_98 (ssRNA)", "RNA": "GGGAGUUCUACAGUCCGACGAUCUUCCAUUUUUCGGUAUAAGCCAUAAUUUAGCAGCAAGUUAUGAGUCAUCCGGAUUCUAUGAGGCUUCAUGGGAUGACCCUGGCCAUAAUAAUAAUUGCCAAUAUCACAGAUUCAGUAGUACAACAGAGGAUUGAGCAUCA"}},
  "note": "Positions count from the first letter of the chain named. Over roughly 24,000 sequences, “enrichment r” has its median near 0.99; the highest 2% begin near 3.7. The sample as a whole holds a higher share of the highest values than the screen did.",
  "data": [
    {"target": "T1, UNK ZnF1-3 (human, UniProt Q9C0B0 31-174)", "T1 sequence": "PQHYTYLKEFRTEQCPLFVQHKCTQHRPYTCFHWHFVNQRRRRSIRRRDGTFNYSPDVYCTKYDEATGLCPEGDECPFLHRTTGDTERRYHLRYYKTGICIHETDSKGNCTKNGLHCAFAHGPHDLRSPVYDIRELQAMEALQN", "assay": "nsRBNS (natural sequence RNA bind-n-seq); RBNS binding buffer (assumed for nsRBNS): 25 mM Tris pH 7.5, 150 mM KCl, 3 mM MgCl2, 0.01% Triton X-100, 500 ug/ml BSA, 20 U/ml SUPERase-In, 4 C; UNK is unkempt and MSI1 is Musashi-1; names of the RNAs are library labels; protein concentration not given here; high values mean tight binding", "units": {"binding signal": "enrichment R"}, "values": [
      {"binder": "B1", "binding signal": 0.442},
      {"binder": "B2", "binding signal": 0.876},
      {"binder": "B3", "binding signal": 4.07},
      {"binder": "B4", "binding signal": 4.06},
      {"binder": "B5", "binding signal": 1.43},
      {"binder": "B6", "binding signal": 2.58},
      {"binder": "B7", "binding signal": 1.61},
      {"binder": "B8", "binding signal": 2.06},
      {"binder": "B9", "binding signal": 1.38},
      {"binder": "B10", "binding signal": 3.41},
      {"binder": "B11", "binding signal": 0.53},
      {"binder": "B12", "binding signal": 0.463},
      {"binder": "B13", "binding signal": 2.05},
      {"binder": "B14", "binding signal": 0.758},
      {"binder": "B15", "binding signal": 6.75},
      {"binder": "B16", "binding signal": 1.71},
      {"binder": "B17", "binding signal": 8.16},
      {"binder": "B18", "binding signal": 4.11},
      {"binder": "B19", "binding signal": 0.708},
      {"binder": "B20", "binding signal": 1.11},
      {"binder": "B21", "binding signal": 0.99}
    ]}
  ]
}
